High-throughput results: PubChem, National Center for Advancing Translational Sciences (NCATS)
PLK1 PBD inh: inhibitors of human PLK1 polo-box domain binding; P53350; Plk1 PBD binding of FITC phosphopeptide, fluorescence polarization; Potency, µM, without a hit: max response, negative = inhibition, most hits filed as inhibitors; 360,000 compounds, 2.8% hits; AID 720504; further: series mostly up to about 57 µM; on the % scale 0 is the no-effect control and ±100 the full control effect; nearly all actives have a fitted effect of over 65% in size
BAZ2B inh: inhibitors of human BAZ2B bromodomain | 360,000 compounds, 4.4% hits | Potency, µM (top dose mostly 114 µM), for the others: at the highest dose activity change, negative = inhibition, actives largely listed as inhibitors | AlphaScreen BAZ2B-H3K14Ac peptide displacement; further: on the % scale 0 is the no-effect control and ±100 the full control effect; nearly all actives have a fitted effect of over 60% in size
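AlphaScreen displacement: compounds (up to 110uM) incubated 30 min at room temperature with a preformed 50 nM BAZ2B/50 nM biotinylated H3K14Ac peptide complex in PBS pH 7.4 with Tween-20. Donor and acceptor beads at 10 ug/mL final added, 20 min light-protected before reading.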
VDR inhibitor: vitamin D3 receptor (human) inhibition | P11473 | VDR-SRC2-3 peptide fluorescence polarization, 2 h | Potency, µM, without a hit: max response, negative = inhibition, hits mostly inhibitors | 400,000 compounds, 0.93% hits; further: on the % scale 0 is the no-effect control and ±100 the full control effect
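Measured by FP: displacement of SRC2-3 coactivator peptide from VDR by library compounds, following a two-hour ambient incubation.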
HP1b chromo inh: blocks HP1-beta chromodomain binding to methylated histone tails. P83916. AlphaScreen HP1-beta / biotin-H3K9me3 peptide binding. Potency, µM (titrated, usually from 114 µM), for the others: top-dose activity change, negative = inhibition, actives largely listed as inhibitors. 390,000 compounds, 0.56% hits. AID 540317; further: nearly all actives have a fitted effect of over 70% in size
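HP1-beta protein (50 nM final) preincubated 30 min at room temperature with biotinylated H3(1-18)K9me3 peptide (50 nM) in PBS pH 7.4, 0.01% Tween-20, then compound added for 30 min. AlphaScreen streptavidin donor/nickel chelate acceptor beads (10 ug/mL final), 30 min dark, luminescence read.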
G9a block: inhibitors of human histone lysine methyltransferase G9a | Q96KQ7 | G9a H3K9 monomethylation, AlphaScreen, 2 h | Potency, µM (doses to about 102 µM), without a hit: top-dose activity, negative = inhibition, actives largely listed as inhibitors | 350,000 compounds, 8.8% hits; further: on the % scale 0 is the no-effect control and ±100 the full control effect; nearly all actives have a fitted effect of over 75% in size
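Quantitative HTS format: methyltransferase activity on a biotin-tagged H3K9 peptide is measured by AlphaScreen, using a rabbit anti-monomethyl-H3K9 antibody with streptavidin donor and anti-IgG acceptor beads. Final levels are 20 nM enzyme, 500 nM peptide, 20 uM SAM; 2 h RT.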
JMJD2A Tudor inh: blocks the human JMJD2A Tudor domain; 390,000 compounds, 4.4% hits; AID 504339; AlphaScreen JMJD2A-Tudor / H3K4me3 peptide binding; Potency, µM (highest dose often 114 µM), without a hit: at the highest dose activity change, negative = inhibition, usual class: inhibitors; O75164; further: on the % scale 0 is the no-effect control and ±100 the full control effect; nearly all actives have a fitted effect of over 50% in size
* = called active by the depositor; ? = inconclusive; nt = not tested or not shown; [ ] = dose if it differs, or a comment. Most compounds without a hit are left out; they make up all but 11% or so of the library. The call rests on the fitted dose curve; in most records, active means well fitted curve in the direction sought with a large enough effect; inconclusive means small, poorly fitted or top-dose-only effect, or another doubt; inactive means no such curve, though single readings can be large; an effect the other way counts as inactive or inconclusive. Potency means the concentration at half of the fitted maximal effect.

SMILES	PLK1 PBD inh	BAZ2B inh	VDR inhibitor	HP1b chromo inh	G9a block	JMJD2A Tudor inh
Cc1ccc(-n2c(CNc3ccc(C)c(Cl)c3)n[nH]c2=S)cc1	-24%	?	-9%	11%	50µM*	?
CC(=O)Nc1ccc(NC(=O)C(C)OC(=O)CC2CCCC2)cc1 (stereo unspecified)	-16%	13%	-11%	8%	10%[12.7 µM]	-10%
Cc1ccccc1NS(=O)(=O)c1cc(C(=O)NCc2ccncc2)ccc1Cl	-6%	-24%	6%	42%	45µM*	-5%
O=C(NC1CCCC1)C(c1ccc(F)cc1)N(Cc1ccc(Cl)cc1)C(=O)CCl (stereo unspecified)	-19%	2%	-15%	27%	?	-19%
O=[N+]([O-])c1ccccc1OCCCN1CCc2ccccc2C1	-5%	-35%	-5%	34%	?	-20%
c1cn(C23CC4CC(CC(C4)C2)C3)cn1	0%	2%	23%	18%	4%[12.7 µM]	-14%
Cc1ccc(NC(=O)CCc2c[nH]c3ccccc23)nc1	-4%	?	14%	12%	5%	?
Cc1cccc(NC(=O)CN2CCN(C(=O)CNC(=O)c3ccc(-c4ccccc4)cc3)CC2)c1C	-11%	nt	nt	nt	nt	nt
CC(CNc1ccccc1O)C(=O)O (stereo unspecified)	?	50µM*	1%	50µM*	16µM*	3.2µM*
Cc1nc2ccc(S(=O)(=O)CCC(=O)Nc3ccc(Cl)cc3)cc2s1	nt	-4%	-5%	32%	-3%[59 µM]	2%
COc1ccc(C2SCCN2C(=S)Nc2cccc(Cl)c2)cc1 (stereo unspecified)	-5%	-20%	-21%	50%	5%[59 µM]	-5%
CCOc1ccc(C2=NC(c3cccs3)=Nc3ccc(CC)cc3N2)cc1OCC	nt	10µM*	-7%	?	10µM*	25µM*
NC(=S)N/N=C/c1ccc(C23CC4CC(CC(C4)C2)C3)cc1	-10%	-3%[57.1 µM]	-12%	11%	nt	?
COc1ccc(OCC(=O)NCc2ccc(Cl)cc2)cc1	-11%	7%	3%	29%	19%[0.501 µM]	1%
Cn1c(CC(=O)Nc2ccc(Cl)c(Cl)c2)n[nH]c1=S	-8%	-2%	1%	12%	14µM*	-11%
CCCCn1c(NS(=O)(=O)c2ccc(C)cc2)c(S(=O)(=O)c2ccccc2)c2nc3ccccc3nc21	9.5µM*	14%	?	54%	?	16%
O=C(Cn1ncn2c(cc3cc(F)ccc32)c1=O)NC1CCCCC1	nt	3%	6%	23%	?	-13%
C#CCOCCOCCOCCNc1nc(N2CCN(C(=O)[C@H](C(C)C)n3cc(CCO)nn3)CC2)nc(N2CCN(C(=O)[C@H](CCCCN)n3cc(CCCC)nn3)CC2)n1	0%	?	-16%	25%	28µM*	-35%
O=c1cc(-c2ccccc2)nc(SCc2nc(-c3ccccc3Cl)no2)[nH]1	nt	-2%	-14%	16%[57 µM]	9%[59 µM]	-13%
NC(=O)C1CCN(C(=O)C2c3ccccc3C(=O)N3CCc4ccccc4C23)CC1 (stereo unspecified)	-11%	?	-14%	9%	79µM*	-18%
CC1CCN(C(=O)CSc2c3c(nc4ccc(Cl)cc24)CCCC3)CC1	nt	nt	-12%	27%	11%[59 µM]	-16%
CC(=O)NCCc1nc2ccccc2[nH]1	-3%	-3%	-16%	46%	-12%[59 µM]	1%
O=C(N/C(=C\c1cccc(Br)c1)C(=O)N1CCOCC1)c1ccco1	-19%	-2%	-24%	8%	8%	-10%
CCN(CC)C(=O)N1CCc2ccccc21	30µM*	-6%	-20%	-2%	nt	-31%
O=C(CCCN1C(=O)/C(=C\c2ccccc2)SC1=S)Nc1ccc(O)cc1C(=O)O	-16%	35µM*	-22%	36%	nt	5%
Cc1cc(NC(=O)CSc2nnnn2-c2ccc(C(C)C)cc2)no1	27µM*	-11%	-30%	-21%[57 µM]	13%	?
